Measured values published in the supplement of paper PMC13380429.
Values without a mark were called inactive.

Tested on: Vero E6 infected with SARS-CoV-2
Assay: inhibition of SARS-CoV-2 cytopathic effect; higher = more antiviral protection, active = above 15
Conditions: 48 h

Row | SMILES | inhibition of SARS-CoV-2 cytopathic effect (1 nM) | inhibition of SARS-CoV-2 cytopathic effect (8.33 nM) | inhibition of SARS-CoV-2 cytopathic effect (100 nM) | inhibition of SARS-CoV-2 cytopathic effect (833.33 nM) | inhibition of SARS-CoV-2 cytopathic effect (10000 nM)
1 | Nc1ccncc1 [dalfampridine] | 0.53% | 0.41% | 1.64% | 2.49% | 1.18%
2 | Cc1ccc(S(=O)(=O)N2CCC[C@H]2c2ccc(F)cc2)cc1 | 0.31% | -0.49% | 0.49% | 1.4% | 0.86%
3 | CCOC(=O)[C@H](CCc1ccccc1)N[C@@H](C)C(=O)N1CCC[C@H]1C(=O)O [enalapril] | -1.51% | -1.35% | -0.07% | 2.42% | 0.52%
4 | CCN(CC)Cc1cc(Nc2ccnc3cc(Cl)ccc23)ccc1O [amodiaquine] | 3.02% | 3.97% | 0.97% | -1.05% | 44.7% (active)
5 | Cc1cccc(C)c1OCC(=O)N[C@@H](Cc1ccccc1)[C@@H](O)C[C@H](Cc1ccccc1)NC(=O)[C@H](C(C)C)N1CCCNC1=O [Lopinavir] | 0.81% | -0.07% | 0.62% | -0.42% | 6.72%
6 | CCCC(=O)C1(c2ccccc2)CCN(C(=O)[C@@H](Cc2ccc(OC)cc2)NC(=O)[C@@H](N)Cc2cncn2C)CC1 | 0.65% | -1.21% | 0.17% | -1.38% | 0.37%
7 | O=C(Nc1cnn2ccc(N3CCC[C@@H]3c3cc(F)ccc3F)nc12)N1CC[C@H](O)C1 [larotrectinib] | 1.44% | 4.14% | 3.48% | -0.49% | 2.41%
